# Source: PubChem BioAssay (NCATS)
# Results filed as inconclusive are left out. Entries that show only a call come without a potency. A number with no mark means an inactive call. Active and inactive are the calls of the source. Calls follow the shape of the dose curve; as a rule, active = well fitted curve in the direction sought with a large enough effect; inconclusive = small, poorly fitted or top-dose-only effect, or another doubt; inactive = no such curve, though single readings can be large; an effect the other way counts as inactive or inconclusive.
# Key:
# [1] = target: Rap guanine nucleotide exchange factor 3 (Homo sapiens) (UniProt O95398); experiment: Confirmatory qHTS for antagonist of cAMP-regulated guanine nucleotide exchange factor 3 (EPAC1) (AID 1645880); conditions: EPAC1 Rap1B-BODIPY-GDP exchange, fluorescence; series mostly up to 115 µM; also: nearly all actives have a fitted effect of over 55% in size; also: potency is read from the fitted curve at half-maximal effect
# Sequence of Rap guanine nucleotide exchange factor 3 (Homo sapiens) (O95398 whole entry, looked up): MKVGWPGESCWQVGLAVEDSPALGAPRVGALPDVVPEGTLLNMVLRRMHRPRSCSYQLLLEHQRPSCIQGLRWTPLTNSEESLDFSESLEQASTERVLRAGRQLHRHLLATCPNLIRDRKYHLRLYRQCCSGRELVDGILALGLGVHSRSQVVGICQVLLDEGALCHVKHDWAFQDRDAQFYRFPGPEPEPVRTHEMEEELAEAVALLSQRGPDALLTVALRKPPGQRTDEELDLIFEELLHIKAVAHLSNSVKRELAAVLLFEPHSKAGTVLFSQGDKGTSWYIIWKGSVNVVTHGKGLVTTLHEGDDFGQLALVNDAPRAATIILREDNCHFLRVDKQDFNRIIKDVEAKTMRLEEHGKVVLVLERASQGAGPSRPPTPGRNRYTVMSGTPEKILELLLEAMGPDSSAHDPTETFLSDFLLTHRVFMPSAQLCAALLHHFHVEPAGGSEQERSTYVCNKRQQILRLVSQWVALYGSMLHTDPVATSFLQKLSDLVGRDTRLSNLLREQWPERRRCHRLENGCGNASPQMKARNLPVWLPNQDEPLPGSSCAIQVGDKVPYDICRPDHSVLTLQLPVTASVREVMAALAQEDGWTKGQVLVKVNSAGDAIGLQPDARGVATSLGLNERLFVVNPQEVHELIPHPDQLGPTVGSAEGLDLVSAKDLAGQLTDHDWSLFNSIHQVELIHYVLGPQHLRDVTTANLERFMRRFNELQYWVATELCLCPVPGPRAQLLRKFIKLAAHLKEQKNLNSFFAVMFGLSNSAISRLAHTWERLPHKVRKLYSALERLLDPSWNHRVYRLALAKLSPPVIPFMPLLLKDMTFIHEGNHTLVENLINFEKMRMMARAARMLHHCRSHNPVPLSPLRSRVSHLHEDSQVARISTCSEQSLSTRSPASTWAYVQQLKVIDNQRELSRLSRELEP
# Method in brief: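 Released BODIPY-GDP fluoresces less than Rap1-bound BODIPY-GDP; the signal is followed at 480/540 nm at 5-min intervals over 30 min, after 5 min at room temperature. Reactions contain 100 nM EPAC1, 250 nM RAP1B-BODIPY-GDP and 50 uM GDP; results are normalized to ATA and DMSO.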
# [2] = target: Rap guanine nucleotide exchange factor 3 (Homo sapiens) (UniProt O95398); experiment: Confirmatory qHTS for agonist of cAMP-regulated guanine nucleotide exchange factor 3 (EPAC1) (AID 1645881); conditions: EPAC1 Rap1B BODIPY-GDP exchange fluorescence; series mostly up to 154 µM;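 also: EPAC1 catalysed release of BODIPY-GDP from Rap1B seen as fluorescence loss; nearly all actives have a fitted effect of over 75% in size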
# [3] = target: Rap guanine nucleotide exchange factor 4 (Homo sapiens) (UniProt Q8WZA2); experiment: Confirmatory qHTS for agonist of cAMP-regulated guanine nucleotide exchange factor 4 (EPAC2) (AID 1645884); conditions: EPAC2 GEF activity, Rap1B-BODIPY-GDP fluorescence; series mostly up to 154 µM;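 also: nucleotide exchange releases bodipy-GDP from Rap1 and this lowers its fluorescence; nearly all actives have a fitted effect of over 65% in size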
# Sequence of Rap guanine nucleotide exchange factor 4 (Homo sapiens) (Q8WZA2 whole entry, looked up): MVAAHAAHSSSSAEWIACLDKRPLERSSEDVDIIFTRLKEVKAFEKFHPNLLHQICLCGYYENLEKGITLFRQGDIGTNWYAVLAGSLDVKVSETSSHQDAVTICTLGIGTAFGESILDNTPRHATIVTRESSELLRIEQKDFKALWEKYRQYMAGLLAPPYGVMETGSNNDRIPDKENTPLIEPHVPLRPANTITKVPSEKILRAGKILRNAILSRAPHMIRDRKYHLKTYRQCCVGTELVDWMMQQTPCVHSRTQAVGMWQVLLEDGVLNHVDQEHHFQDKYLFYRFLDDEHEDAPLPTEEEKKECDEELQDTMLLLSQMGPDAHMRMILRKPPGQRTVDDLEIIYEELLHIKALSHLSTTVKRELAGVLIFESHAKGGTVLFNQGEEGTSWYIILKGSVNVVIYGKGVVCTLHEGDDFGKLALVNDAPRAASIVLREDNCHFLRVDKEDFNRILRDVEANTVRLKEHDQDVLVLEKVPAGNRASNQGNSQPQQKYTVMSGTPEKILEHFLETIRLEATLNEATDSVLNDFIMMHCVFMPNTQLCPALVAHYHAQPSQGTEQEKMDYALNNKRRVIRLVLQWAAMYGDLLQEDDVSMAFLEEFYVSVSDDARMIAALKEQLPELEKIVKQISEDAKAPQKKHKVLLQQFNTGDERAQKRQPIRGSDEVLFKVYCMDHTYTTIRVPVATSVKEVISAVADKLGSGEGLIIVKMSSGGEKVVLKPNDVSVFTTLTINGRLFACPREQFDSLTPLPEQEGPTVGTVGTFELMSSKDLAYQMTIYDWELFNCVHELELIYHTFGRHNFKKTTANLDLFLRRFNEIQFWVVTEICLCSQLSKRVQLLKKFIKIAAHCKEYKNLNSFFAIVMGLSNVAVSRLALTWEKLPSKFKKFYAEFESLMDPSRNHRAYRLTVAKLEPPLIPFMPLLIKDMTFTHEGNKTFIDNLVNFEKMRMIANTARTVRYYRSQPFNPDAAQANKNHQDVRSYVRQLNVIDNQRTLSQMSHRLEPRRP
# [4] = target: Rap guanine nucleotide exchange factor 4 (Homo sapiens) (UniProt Q8WZA2); experiment: Confirmatory qHTS for antagonist of cAMP-regulated guanine nucleotide exchange factor 4 (EPAC2) (AID 1645885); conditions: EPAC2 Rap1B-BODIPY-GDP exchange fluorescence, biochemical; series mostly up to 12.7 µM; also: nearly all actives have a fitted effect of over 25% in size; also: potency is read from the fitted curve at half-maximal effect
# [5] = target: Rap guanine nucleotide exchange factor 3 (Homo sapiens) (UniProt O95398); experiment: Counterscreen qHTS for antagonist of cAMP-regulated guanine nucleotide exchange factor 3 (EPAC1) (AID 1645888); conditions: Rap1B-BODIPY-GDP nucleotide exchange, fluorescence; series mostly up to 154 µM
# Method in brief: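 Rap1B–BODIPY-GDP (250 nM) with 50 uM GDP; compounds pin-transferred to 9.74 nM–152 uM final (activator) or from 7.32 nM upwards (inhibitor). Fluorescence Ex/Em 480/540 nm read at 5 and 30 min, then after adding cAMP or buffer, at room temperature.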
SMILES,Potency [1],Potency [2],Potency [3],Potency [4],Potency [5],activation [3],"activity change, negative = inhibition [5]"
CCOC(=O)N1CCN(S(=O)(=O)c2cc(-c3nn4c(C)nnc4c4ccccc34)ccc2C)CC1,inactive,inactive,inactive,inactive,inactive,–,–
COC(=O)C1=CN(Cc2ccc(OC)c(OC)c2)C=C(C(=O)OC)C1c1cccc(F)c1,inactive,inactive,inactive,inactive,inactive,–,–
c1ccc(N2[C@@H]3c4ccccc4C[C@H]2c2ccccc23)cc1,inactive,inactive,–,inactive,–,"8.36% [at 17.1 µM, percent relative to cAMP agonist control]",-11.2% [at 30.8 µM]
Cc1ccc(S(=O)(=O)Nc2ccccc2C=Nc2cccc(C)c2C)cc1,inactive,inactive,inactive,inactive,inactive,–,–
O=C(NCC(c1ccco1)N1CCN(c2ccccc2F)CC1)c1cccs1 (stereo not given),inactive,inactive,–,inactive,–,"5.11% [at 17.1 µM, percent relative to cAMP agonist control]",6.53% [at 30.8 µM]
CCOC(=O)N1CCN(C(=O)CSc2nnc(Cc3ccccc3)o2)CC1,inactive,inactive,inactive,inactive,inactive,–,–
Cc1ccc(/C=C2\SC(=S)N(NS(=O)(=O)c3ccc(C)cc3)C2=O)cc1,39.8 µM (active),inactive,–,inactive,–,"11.9% [at 17.1 µM, percent relative to cAMP agonist control]",-10.4% [at 30.8 µM]
Fc1ccc(-c2noc3ncnc(N4CCN(c5ccccc5)CC4)c23)cc1,inactive,inactive,inactive,inactive,inactive,–,–
Cc1ccc(C)c(S(=O)(=O)/N=C2\C=C(NS(=O)(=O)c3ccccc3)C(=O)c3ccccc32)c1,22.4 µM (active),inactive,–,inactive,–,"3.6% [at 17.1 µM, percent relative to cAMP agonist control]",-11.3% [at 30.8 µM]
CC(C)(C)NC(=O)NC(=O)CN1CCc2ccccc21,inactive,inactive,–,inactive,–,"4.54% [at 17.1 µM, percent relative to cAMP agonist control]",5.54% [at 30.8 µM]
COC(=O)c1ccc2nc(-c3ccc(C)cc3)c(Cc3ccc(C)cc3)n2c1,inactive,inactive,inactive,37.9 µM (active),inactive,–,–
Cc1cccc(Cn2c(SCc3ccc(C(=O)N4CCCCCC4)cc3)nc3ccncc32)c1,inactive,inactive,inactive,inactive,inactive,–,–
CCCOC(=O)c1c(-c2ccccc2)c(-c2ccccc2)nn(C)c1=O,inactive,inactive,inactive,inactive,inactive,–,–
COc1ccc(C=NNc2ccc(S(=O)(=O)Nc3ccccc3C(=O)O)cc2[N+](=O)[O-])c(OC)c1,15.1 µM (active),inactive,inactive,inactive,inactive,–,–
CCCCN1C(=O)C(CC(=O)NC2CCCCC2)CC(C(=O)N2CCCCCC2)=C1C (stereo not given),inactive,inactive,–,inactive,–,"8.48% [at 17.1 µM, percent relative to cAMP agonist control]",-2.29% [at 30.8 µM]
CCOC(=O)C1=C(N)OC2=C(C(=O)CC(C)(C)C2)C1c1ccc(CC)s1 (stereo not given),inactive,inactive,inactive,inactive,inactive,–,–
Cc1ccc(-c2cn3c(n2)sc2cc(C(=O)NCCC4=CCCCC4)ccc23)c(C)c1,inactive,inactive,inactive,inactive,inactive,–,–
COc1cc2c(-c3ccc4c(c3)OCO4)c(-c3ccsc3)oc(=O)c2cc1OC,inactive,inactive,–,inactive,–,"13.2% [at 17.1 µM, percent relative to cAMP agonist control]",10.4% [at 30.8 µM]
CC(C)(C)n1cnc2cc(NCc3ccccc3Cl)ccc21,84.9 µM (active),inactive,inactive,inactive,inactive,–,–
